Compound activity deposited in PubChem by National Center for Advancing Translational Sciences (NCATS).
This is a sample that favours compounds with a hit; in the whole collection about 18% have one here.
TDP1 cell CPT: growth inhibition of DT40 Tdp1-/-;hTDP1 cells with camptothecin (screen for TDP1 inhibitors); chicken DT40 Tdp1-/-;hTDP1 cells + 20 nM CPT, ATP luminescence, 48 h; hit rate 12% among 420,000; AID 686979; Potency, µM (titrated, usually from 46.2 µM), for the others: at the highest dose activity change, negative = growth inhibition, usual class: inhibitors; further: potency means the concentration at half of the fitted maximal effect; on the % scale 0 is the no-effect control and ±100 the full control effect; nearly all actives have a fitted effect of over 55% in size
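Chicken DT40 Tdp1-/- cells stably complemented with human TDP1 were seeded at 400 cells/well in medium containing 20 nM camptothecin, exposed to pin-transferred compounds, and grown at 37 °C for at least 48 hr. Viability was read as ATP luminescence.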
HepG2 tox: counter-screen for TGF-b inhibitors: cytotoxicity in HepG2 cells | HepG2 CAGA-GFP viability, ATP luminescence, 18 h | Potency, µM (highest dose often 46.1 µM), without a hit: at the top dose activity change, negative = cytotoxicity, hits mostly cytotoxic | hit rate 0.76% among 410,000 | AID 588856; further: potency means the concentration at half of the fitted maximal effect
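CellTiter-Glo luminescence gave cytotoxicity after 18 hours at 37 degrees C. The cells were HepG2 CAGA-GFP in 1% FBS DMEM, stimulated with 500 pg/mL TGF-beta after compound addition. %Activity was normalised to no-cell wells (complete cell-killing) and DMSO (no toxicity), and curves were fitted and classified.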
IL-1B inflam inh: inhibitors of inflammasome signaling (IL-1 beta secretion); THP-1 LPS/ATP IL-1B secretion, AlphaLISA, 16 h; stronger effect = lower value; activity change, % at 57.5 µM; hit rate 4.7% among 360,000; AID 743279; in the data active means activity change below about -50%; inconclusive means mostly about -30% to -49%; further: on the % scale 0 is the no-effect control and ±100 the full control effect
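THP-1 cells pretreated 1 hr with compounds (up to 57.5 uM final), then stimulated with LPS (250 ng/mL final) plus ATP (1.25 mM final); secreted IL-1B measured by AlphaLISA after 16 hr, decreased signal indicating inhibition.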
TDP1 inh: blocks human tyrosyl-DNA phosphodiesterase 1. recombinant TDP1, AlphaScreen DNA substrate cleavage. Potency, µM (titrated, usually from 130 µM), without a hit: at the highest dose activity change, negative = inhibition, hits mostly inhibitors. hit rate 0.28% among 350,000. AID 485290; further: potency means the concentration at half of the fitted maximal effect; on the % scale 0 is the no-effect control and ±100 the full control effect; nearly all actives have a fitted effect of over 40% in size
Target sequence (Q9NUW8 whole entry, looked up): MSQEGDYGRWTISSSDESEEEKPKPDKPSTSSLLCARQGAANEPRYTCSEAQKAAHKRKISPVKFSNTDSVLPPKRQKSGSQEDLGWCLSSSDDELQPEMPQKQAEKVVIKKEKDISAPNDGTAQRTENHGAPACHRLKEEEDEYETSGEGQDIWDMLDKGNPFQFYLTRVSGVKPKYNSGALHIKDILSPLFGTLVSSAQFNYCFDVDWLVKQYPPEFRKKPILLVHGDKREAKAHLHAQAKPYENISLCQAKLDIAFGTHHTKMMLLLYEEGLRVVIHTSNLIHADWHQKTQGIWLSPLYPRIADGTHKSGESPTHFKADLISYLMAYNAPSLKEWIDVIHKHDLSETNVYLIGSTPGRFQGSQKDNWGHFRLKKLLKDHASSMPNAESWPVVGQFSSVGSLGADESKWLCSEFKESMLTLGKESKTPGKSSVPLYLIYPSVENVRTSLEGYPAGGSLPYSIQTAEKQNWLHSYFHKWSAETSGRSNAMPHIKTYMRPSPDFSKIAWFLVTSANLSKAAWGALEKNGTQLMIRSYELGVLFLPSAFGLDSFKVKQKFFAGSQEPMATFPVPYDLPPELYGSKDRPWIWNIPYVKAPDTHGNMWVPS
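Enzyme-compound mixtures sat 15 min at room temperature, followed by a 5 min reaction with 15 nM final substrate and 10 min with AlphaScreen beads. Recombinant human Tdp1 was used at 1 nM final.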
DT40 TDP1 no CPT: qHTS for Inhibitors of human tyrosyl-DNA phosphodiesterase 1 (TDP1): qHTS in cells in absence of CPT | hit rate 15% among 420,000 | DT40 Tdp1-/- hTDP1 cells, no CPT, ATP luminescence, 48 h | Potency, µM (titrated, usually from 46.2 µM), for inactives: at the top dose activity change, negative = growth inhibition, actives largely listed as inhibitors; further: potency means the concentration at half of the fitted maximal effect; on the % scale 0 is the no-effect control and ±100 the full control effect; nearly all actives have a fitted effect of over 55% in size
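Camptothecin absent (DMSO only). Human TDP1-complemented DT40 knockout cells, 400 cells/well, 37 °C for minimum 48 hr; ATP measured via CellTiter-Glo, 30 min dark incubation, luminescence.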
TGFb inhibitor: inhibitors of TGF-b signaling. HepG2 CAGA-GFP TGF-b/SMAD3 reporter, GFP fluorescence, 18 h; TGF-beta stimulated, 500 pg/mL final. hit rate 1.2% among 410,000. Potency, µM (highest dose often 46.1 µM), inactives show top-dose activity, negative = inhibition, hits mostly inhibitors; further: potency means the concentration at half of the fitted maximal effect; on the % scale 0 is the no-effect control and ±100 the full control effect; nearly all actives have a fitted effect of over 65% in size
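Inhibition of TGF-beta-driven CAGA-GFP reporter expression in HEPG2 cells is measured by cellular GFP fluorescence after 18 h stimulation with 500 pg/mL recombinant TGF-beta in 1% FBS medium at 37 degrees C.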
The depositor's hits bear a star; ? = inconclusive; . = no result shown; ! = not active in a repeat; [ ] = remark or other dose. Unless noted, the call rests on the fitted dose curve; in most records, active means well fitted curve in the direction sought with a large enough effect; inconclusive means small, poorly fitted or top-dose-only effect, or another doubt; inactive means no such curve, though single readings can be large; an effect the other way counts as inactive or inconclusive.

SMILES | TDP1 cell CPT | HepG2 tox | IL-1B inflam inh | TDP1 inh | DT40 TDP1 no CPT | TGFb inhibitor
O=C(CCN1CCCC1Cc1ccccc1)c1ccc2c(c1)OCCO2 (configuration not stated) | 2.6µM* | -113% | -101* | 7% | 2.3µM* | 11µM*
C/C(=N\N=C(N)N)c1ccc(C)c(C)c1 | 18µM* | -1% | ? | 6% | ? | 2%
Cc1cc(C)cc(N(CC(=O)NCc2ccccc2Cl)S(=O)(=O)c2c(C)noc2C)c1 | ? | -62% | . | 0% | 23µM* | ?
CCOC(=O)CC1(CC)Oc2ccccc2N1S(=O)(=O)c1ccc(C)cc1 (configuration not stated) | 23µM* | . | 1 | . | ? | .
CC(Sc1nnnn1-c1ccccc1)C(=O)Nc1ccc(N2CCN(C)CC2)cc1 (configuration not stated) | 13µM* | -20% | -18 | 2% | 10µM* | -1%
O=C1/C(=C/c2ccncc2)Oc2cc(OS(=O)(=O)c3ccccc3)ccc21 | ? | 8% | 181 | 8% | 12µM* | ?
Cn1ccnc1/C(=N\NC(=O)c1ccc(O)cc1)c1cccc([N+](=O)[O-])c1 | -30% | 4% | -13 | . | -11% | 3%
CC(=O)Nc1ccc(NC(=O)CN2C(=O)NC3(CCCCCCC3)C2=O)cc1 | -16% | -1% | 22 | 0% | ? | 12%
Cc1ccc2nc(NC(=O)CSc3nncc(=O)n3N)sc2c1 | ? | -17% | 2 | -9% | 16µM* | 19%
CC(C)[C@@H](OCc1ccccc1)[C@H](C)/C=N\O[C@@H](C)c1cn([C@@H]2COC[C@@H]2O)nn1 | . | . | . | 7%[21 µM] | . | .
CCN(CC)c1ccc(/C=C(\C#N)C(=O)NCc2ccccc2)cc1 | -3% | 12% | ? | . | ? | 16%
O=S(=O)(/N=C(/Nc1cccc2ccccc12)c1ccccc1)c1cccs1 | -37% | 1% | 4 | -3% | ? | 0%
COc1cccc(/C=C/C2=CC(C)(C)NC(=S)N2)c1 | -7% | 13µM* | -7 | -2% | ? | -14%
CSc1ccccc1OCc1cc(C(=O)NCCN2CCCc3ccccc32)no1 | ? | -10% | -10 | 8% | 15µM* | -11%
O=C(CCS(=O)(=O)c1ccccc1)N(Cc1cccnc1)c1nc2c(Cl)cccc2s1 | 5.2µM* | 0% | . | 3% | 5.2µM* | 4µM*
Cc1nn(-c2ccc(C(=O)OC(C)C)cc2)c(C)c1[N+](=O)[O-] | -1% | -18% | -9 | 2% | 26µM* | -4%
O=C1NC[C@@H](CCCCN2CCN(CCc3ccccc3)C(=O)C2=O)N(CCC2CCCCC2)C1=O | -4% | . | 4 | . | -8% | .
Cc1cccc(-c2cnc(C)nc2C2CCCN(C(=O)c3cccc(Cn4cccn4)c3)C2)c1 (configuration not stated) | 3.3µM* | . | . | . | ? | .
O=C(Nc1c(C(=O)N2CCN(c3ccccc3F)CC2)oc2ccccc12)c1ccc(Br)o1 | 18µM* | -8% | . | 6% | ? | -24%
COc1ccc(OC)c(C(=O)NC2CC(C)(C)Cc3c2cnn3-c2ccccc2)c1 (configuration not stated) | ? | -9% | -4 | 2% | ? | ?
CC1Cc2cc(/C(O)=C3/C(=O)C(=O)N(CCN4CCOCC4)C3c3ccc([N+](=O)[O-])cc3)ccc2O1 (configuration not stated) | 4% | 6% | 4 | 4% | 17% | -15%
CN(CCc1ccccc1)C(=O)c1cccc(NC(=O)Cc2cccc(NC(=O)C3CCCN(C(=O)c4ccccc4)C3)c2)c1 (configuration not stated) | ? | -5% | 15 | . | ? | -15%
CCOc1ccc(S(=O)(=O)N2CCC(C(=O)NCCc3ccc(S(N)(=O)=O)cc3)CC2)cc1 | -4% | 3% | -8 | . | -27% | -16%
S=c1[nH]nc(CN2CCCCC2)n1Cc1ccccc1 | 15µM* | -1% | 12 | 2% | 16µM* | -8%
COC(=O)C1=CN(c2cccc(OCc3ccccc3)c2)C(N)=C(C#N)C1c1ccc(-c2ccccc2)cc1 (configuration not stated) | -10% | . | -4 | . | -23% | .
SMILES | TDP1 cell CPT | HepG2 tox | IL-1B inflam inh | TDP1 inh | DT40 TDP1 no CPT | TGFb inhibitor
CCNC(=O)C1CCCN(C(=O)c2cccc(C#N)c2)CC1 (configuration not stated) | -6% | 1% | 29 | . | -2% | -17%
CC(C)c1nn2c(=O)cc(COC(=O)C3CCCCC3)nc2s1 | -17% | 10% | . | 3% | -2% | -25%
COc1ccc(CNc2ccnc(-c3cccnc3)n2)c(OC)c1 | 23µM* | . | . | . | ? | .
Cc1ccc(NCC(=O)N2CCN(S(=O)(=O)c3ccccc3)CC2)cc1F | -29% | 3% | -6 | 3% | -17% | 1%
Cc1cc(C)c(S(=O)(=O)Oc2ccccc2[N+](=O)[O-])c(C)c1 | 21µM* | -9% | -4 | . | 18µM* | ?
COc1cc(/C=N/NC(=O)CCN2CCN(C(c3ccccc3)c3ccccc3)CC2)ccc1O | 13µM* | -37% | -11 | 8% | 12µM* | -20%
O=C(CCc1nc2ccccc2c(=O)[nH]1)N1CCCc2ccccc21 | ? | -10% | 53 | -9% | 8.2µM* | 15%
COc1ccccc1-n1cnnc1SC(C)C(=O)NCC1CCCO1 (configuration not stated) | -4% | -17% | 12 | -2% | ? | -4%
CCn1c2ccccc2c2cc(NC(=O)c3ccc(C)c([N+](=O)[O-])c3)ccc21 | 5.8µM* | 12% | -26 | 4% | 3.3µM* | 7%
Cc1cccc(C(=O)N/N=C/c2ccoc2)c1 | -6% | 3% | -6 | 28µM* | 0% | -28%
CCc1ccc(Cn2nnc(C(=O)Nc3ccc(OC)cc3OC)c2N)cc1 | 2% | -19% | 14 | -1% | -9% | -12%
Cc1oc(-c2ccc(Cl)cc2)nc1CN1CCC(C(=O)NCC2CCCO2)CC1 (configuration not stated) | -9% | -9% | ? | 4% | -1% | -1%
CCn1cc2nc(SCC(=O)Nc3ccccc3F)n(Cc3ccccc3)c(=O)c2n1 | ? | 8% | -18 | 1% | ? | -8%
